Experimental data taken from ChEMBL document CHEMBL3988442, “University of Dundee, Small-Polar-MMV Screening Library” (2021).
Out of some 48,000 compounds screened, about 13,000 (27%) showed an effect of 50% or more. The list shows a part of the results.

system: Wolbachia pipientis; test: Anti-Wolbachia Cell-Based Screen; format: functional; parameters: scale not given: in the data most compounds retested in dose-response had high values; conditions: 5 µM

SMILES	Percent Effect
CSc1ccc(NCc2csc(CS(C)(=O)=O)n2)cc1F	19.87%
COc1ccccc1-c1ncc(CN2C[C@H](O)[C@@H](N3CCCC3)C2)s1	6.619%
Cc1ccc(OCC(=O)N(C)Cc2cccc(F)c2)cn1	7.779%
OC(COCc1cccs1)CN1CCC(c2ccn[nH]2)CC1 (centres undefined)	-8.119%
CCN(CC)Cc1cn2c(n1)CN(C1CCOC1)CC2.O=C(O)C(F)(F)F.O=C(O)C(F)(F)F (centres undefined)	96.5%
NC(=O)c1cnc(NCC(=O)NCc2ccco2)c(Cl)c1	-1.038%
Cc1cnn(CCNCCCOc2ccccc2)c1	2.655%
CC1(C)CNC(=O)c2nc(CCN3CCC(C(N)=O)CC3)[nH]c2C1	-47.56%
CN1CCN(C2CCN(CC(=O)NCC(F)(F)F)CC2)C1=O	-4.835%
O=C1C(N2CCOC3(CCCC3)C2)CCN1C1CC1 (centres undefined)	15.83%
CN1CC2(CCN(C(=O)c3ccc4c(=O)n(C)cnc4c3)C2)OC1=O (centres undefined)	-9.693%
O[C@H]1Cc2ccccc2[C@H]1Nc1ncccc1C(F)(F)F	-3.306%
CCc1nnc2n1CCN(C(=O)c1cnc(-c3cccs3)s1)C2	-0.7102%
CC(c1cccc(-c2nccn2CCc2ccccn2)c1)N(C)C (centres undefined)	15.78%
CC(=O)N1CCCN(C(=O)NCCNc2cnccn2)CC1	106.7%
CNC(=O)[C@H]1C[C@@H]2CN(C(=O)c3ccccn3)C[C@@H]2N1S(C)(=O)=O.O=C(O)C(F)(F)F	96.47%
CC(C)C(=O)N1CCC2(CC1)NC(=O)c1ccccc12.Cl	-14.83%
CCn1c(CN2CCCC2)nnc1C1CCN(Cc2cc(C)no2)CC1	-0.1861%
COc1ccc(OCc2sc(C3(O)CCCNCC3)nc2C)cc1.Cl (centres undefined)	-5.149%
CC(C)n1nc2c(cc1=O)CN(CC1CCCCO1)CC2 (centres undefined)	3.458%
CC(C)(C)Oc1ccccc1CNC(=O)C1CCCOC1 (centres undefined)	-47.48%
CC(C(=O)NCCOc1ccc2c(c1)OCO2)n1cncn1 (centres undefined)	5.572%
CSCC(C)N(C)C(=O)CN1CCN(c2ccccn2)CC1 (centres undefined)	-3.468%
CC(C(=O)N(C)C1CCCCC1)S(=O)(=O)Cc1csc(-c2cccs2)n1 (centres undefined)	-23.89%
O=C(c1cnccn1)N1CCC2(CC1)C(=O)NCC2c1ccccc1 (centres undefined)	-11.37%

SMILES	Percent Effect
Cc1cc(CN2CCCC2c2noc(C3CC3)n2)c2ccccc2n1 (centres undefined)	1.295%
CCn1c(SC)nnc1C1CCN(C(=O)N2CCCC2)CC1	139.7%
CN(C)CCNC(=O)CC1CCN(c2cccnn2)CC1	87.97%
CC(NC(=O)C1=NN(C)C(=O)CC1)c1ccc(Cl)cc1Cl (centres undefined)	-11.2%
Cc1ccc2c(c1)C(N(C)C)CC21CCN(CCO)CC1.O=C(O)C(F)(F)F.O=C(O)C(F)(F)F (centres undefined)	1.059%
COc1cccc(NC(=O)NCc2cnn(C)c2)c1	90.55%
COC(=O)C(C)(C)NC(=O)C1CC(=O)N(CC(C)C)C1 (centres undefined)	100.8%
O=C(CC1CC1)N[C@@H]1CN(Cc2ccco2)C[C@@H]2CCCO[C@@H]21.O=C(O)C(F)(F)F	-7.613%
CCNC(=O)[C@@H]1C[C@H](N)CN1C(=O)c1cccc(CCC(C)(C)O)c1	102.7%
Cc1cc(N2CCOCC2)ccc1NC(C)c1nc(C(C)(C)C)no1 (centres undefined)	111.3%
CS(=O)(=O)N1CCC(C(=O)Nc2nnc(C(F)(F)F)[nH]2)CC1	11.43%
Cc1cc(NC(=O)CN(C)C2CCCN(c3cccnn3)C2)n(C)n1 (centres undefined)	-4.115%
CCc1nc(-c2noc3ccc(C(=O)N(C)CCOC)cc23)co1	2.681%
CC(=O)c1cnc(NCCN2CCCC2)nc1C	107.9%
CC(Cn1ccnc1)NC(=O)NCCc1ccccn1 (centres undefined)	-12.71%
COCCC(=O)N1CCC(c2cncc(Oc3cccnc3)n2)CC1	116.7%
CCOC1CCCN(C(=O)Nc2cnn(CC(F)F)c2)C1 (centres undefined)	6.944%
Cc1ccc(CSCCn2nc3ccccn3c2=O)cc1	-0.2652%
CCNC(=O)CN(CC)Cc1nc2c(F)cccc2n1CC	-0.387%
CC(=O)N1CCCC1C(=O)N1CCC(=Cc2cccc(F)c2)CC1 (centres undefined)	-11.75%
Cc1ccc(C2CCCN(S(=O)(=O)N3CCOCC3)C2)nc1 (centres undefined)	122.5%
COc1ccc2c(CN3CCCN(Cc4ccncc4)CC3)n[nH]c2c1	-3.33%
CN(C)CCOCc1nnc2n1CCN(Cc1ccc(F)cc1)CC2.O=C(O)C(F)(F)F.O=C(O)C(F)(F)F	109.9%
O=C(c1ccoc1)N1CC[C@H]2[C@H]1CCN2S(=O)(=O)C1CC1	-16.54%
CCC1CN(CC(=O)Nc2cc(C)nn2C)CCO1 (centres undefined)	11.37%

SMILES	Percent Effect
Cc1noc(C)c1S(=O)(=O)N(CC(N)=O)CC(C)C	2.709%
CCNC(=O)C1CCN(Cn2nc(-c3ccccc3)oc2=O)CC1	32.26%
O=C(CC1CC1)N1CCn2cc(Cn3cncn3)nc2C1	0.5446%
Cc1nc(NCc2ccc(C)o2)cc(C(=O)N2CCOCC2)n1	-3.993%
CC1(C)CN(Cc2nnc(-c3cccnc3)o2)CC[C@]1(C)O	-0.3969%
Cc1ccc(C(=O)N(C)CC(=O)N2CCCC2)c(C)c1	-3.926%
CCc1ccsc1C(=O)NC(C#N)CC (centres undefined)	105.4%
Cc1nc(-c2ccc(CC(=O)N3CCN(C(=O)C(C)C)CC3)cc2)cs1	-9.711%
C[C@@H]1CN(S(C)(=O)=O)C[C@]12CCN(Cc1cccnc1)C2=O.O=C(O)C(F)(F)F	104.4%
COCCC1(CNC(=O)NCC2CCCS2)CCCC1 (centres undefined)	-6.803%
COc1ccc(CN(C)CC2CCCN2c2cccnn2)cc1F (centres undefined)	12.57%
Cc1ccn(-c2ccccc2NCc2cccnc2C)n1	-1.379%
CCNC(c1ccc(CC)cc1)c1cccnc1 (centres undefined)	93.88%
CCC(C#N)NC(=O)CCCOc1cccc(C(C)=O)c1 (centres undefined)	2.653%
CNS(=O)(=O)c1ccc(CNC(=O)Nc2ccccn2)s1	-5.463%
CCc1nsc(N2CCN(CC(=O)NCc3cccnc3)CC2)n1	5.46%
COCC(=O)Nc1ccccc1Sc1c(C)n[nH]c1C	-1.881%
COCc1cccc(C(=O)N2CCCC2)c1	-4.067%
CCn1nc(C)c(S(=O)(=O)Nc2ccccc2C(=O)OC)c1C	-6.756%
CCc1noc(CN(C)C(=O)c2ccccc2-c2ncn[nH]2)n1	-19%
CC(C)C1CN(S(=O)(=O)N(C)C)CCCN1Cc1ccc(F)cc1 (centres undefined)	3.4%
Cc1nccn1CCCN1CCCC(c2nccn2CC2CCC2)C1 (centres undefined)	94.54%
CCCn1ncc2c(C(=O)Nc3cnn(CC)c3C)cc(C3CC3)nc21	3.978%
CCOC(=O)c1sc2ccsc2c1CN.Cl	-6.159%
CC1CCN(S(=O)(=O)c2cccnc2)c2ccccc2S1 (centres undefined)	-3.494%

SMILES	Percent Effect
O=C(c1ccc(Br)o1)N1CCCC(n2cncn2)C1 (centres undefined)	3.935%
Cc1nccnc1CCC1COCCN1C(=O)CCc1c(C)noc1C (centres undefined)	121.1%
CCOCCN1CCN(Cc2nc(C3CC3)no2)CC1CC (centres undefined)	-17.64%
Cn1cc(CNC2CCc3ncnn3C2)c(-c2ccncc2)n1 (centres undefined)	11.86%
c1csc(CCNc2nc(-c3ccncc3)nc3c2CCNCC3)c1	-1.817%
CC(C)c1ncc2c(n1)CN(Cc1nc(-c3ccco3)no1)CC2	103.4%
COc1ccc2cc(CNc3c(C)nn(C(C)C)c3C)ccc2c1	-4.986%
Cn1c(Cn2ccnc2)nnc1C1CCCN(CC(C)(C)C)C1 (centres undefined)	-0.4988%
NC(=O)COCCNC(=O)Nc1sc2ccccc2c1Cl	6.222%
CCCn1nccc1C(=O)N1CCN(C2CCc3ccccc3C2)CC1 (centres undefined)	-8.816%
CC(C)c1nn(C)c(N(C)C)c1CNCc1cccnc1	3.817%
CCc1ncnc(N2CCOCC2CCO)c1F (centres undefined)	97.7%
CC(=O)C(Cc1ccccc1)NC(=O)CSc1nncn1C (centres undefined)	8.647%
Cc1noc(C)c1CCC(=O)N1CCOCC1CCc1cnccn1 (centres undefined)	115.4%
CSc1ncccc1C(=O)Nc1ccc(Cn2ccccc2=O)cc1	85.69%
CCc1nc(C2CCCN2CC(=O)Nc2nncs2)no1 (centres undefined)	-0.024%
Cc1cnc(C(=O)N2CCCC(n3ccnc3C)C2)cn1 (centres undefined)	4.379%
Cc1cc(C(=O)NC(C)c2nnn[nH]2)c2cccc(C)c2n1 (centres undefined)	0.7589%
c1cc(-c2cnc(NC3CC3)nc2[C@H]2CCCO2)ccn1	171.5%
COc1ccc(C(=O)Nc2ccccc2-c2ccc(=O)n(C)n2)nn1	-4.369%
CCC1CCC(NCCN2CCOCC2)CC1 (centres undefined)	-1.764%
O=C1CC(c2ncc(-c3ccc4c(c3)OCCO4)[nH]2)CN1C1CC1 (centres undefined)	-4.884%
CNC(=O)N1Cc2cc(F)ccc2C2(CCN(C)CC2)C1.Cl	3.324%
CCOCC1CN(c2ccc(C)nn2)Cc2nn(CC)cc21.O=C(O)C(F)(F)F.O=C(O)C(F)(F)F (centres undefined)	10.42%
